HT1080NT lethal: kills 2HG-producing HT-1080-NT fibrosarcoma cells; AID 686970; HT-1080-NT fibrosarcoma viability, CellTiter-Glo ATP luminescence, 48 h; Potency, µM (doses to about 46.1 µM), for inactives: top-dose activity, negative = less viability, hits mostly cytotoxic; 360,000 compounds, 1.6% hits;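 also: NT is the 2HG producing partner of a matched IDH1 knockdown line; potency is read from the fitted curve at half-maximal effect; 0% = DMSO-treated cells and -100% = media-only wells without cells; nearly all actives have a fitted effect of over 55% in size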
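Compounds were tested in concentration-response format on HT-1080-NT cells for 48 hours at 37 degrees C. Cell viability came from CellTiter-Glo luminescence; curves were classified by r2, response magnitude and activity.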
TDP1 cell CPT: growth inhibition of DT40 Tdp1-/-;hTDP1 cells with camptothecin (screen for TDP1 inhibitors); Potency, µM (titrated, usually from 46.2 µM), for the others: at the top dose activity change, negative = growth inhibition, most hits filed as inhibitors; 420,000 compounds, 12% hits; chicken DT40 Tdp1-/-;hTDP1 cells + 20 nM CPT, ATP luminescence, 48 h; AID 686979; also: potency is read from the fitted curve at half-maximal effect; nearly all actives have a fitted effect of over 55% in size
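Chicken DT40 Tdp1-/- cells stably complemented with human TDP1 were seeded at 400 cells/well in medium containing 20 nM camptothecin, exposed to pin-transferred compounds, and grown at 37 °C for at least 48 hr. Viability was read as ATP luminescence.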
TDP1 cell noCPT: qHTS for Inhibitors of human tyrosyl-DNA phosphodiesterase 1 (TDP1): qHTS in cells in absence of CPT; DT40 Tdp1-/- hTDP1 cells, no CPT, ATP luminescence, 48 h; Potency, µM (top dose mostly 46.2 µM), for inactives: at the highest dose activity change, negative = growth inhibition, most hits filed as inhibitors; 420,000 compounds, 15% hits; AID 686978, 2013; also: potency is read from the fitted curve at half-maximal effect; nearly all actives have a fitted effect of over 55% in size
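DT40 Tdp1-/-;hTDP1 cells, no CPT (DMSO vehicle only), 400 cells/well; compounds pin-transferred; ≥48 hr, 37 °C; CellTiter-Glo 30 min RT dark, luminescence read.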
HT1080 IDH1KD tx: kills HT-1080 cells with IDH1 knockdown. HT-1080 IDH1 knockdown viability, ATP luminescence, 48 h. Potency, µM (top dose mostly 46.1 µM), for inactives: top-dose activity, negative = toxicity, actives largely listed as cytotoxic. 360,000 compounds, 2% hits. AID 686971;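 also: potency is read from the fitted curve at half-maximal effect; 0% = DMSO wells and -100% = cell-free medium wells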
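After a 2 h attachment period, IDH1KD HT-1080 cells took pin-transferred compound for 48 h at 37 °C; ATP-based luminescence after 10 min room-temperature reagent incubation reported viability.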
IL-1B inflam inh: blocks inflammasome-driven IL-1 beta release; 360,000 compounds, 4.7% hits; THP-1 LPS/ATP IL-1B secretion, AlphaLISA, 16 h; hits give low values; activity change, % at 57.5 µM; AID 743279; in the data active = activity change below about -50%; inconclusive = mostly about -30% to -49%
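Secreted IL-1B measured by AlphaLISA bead assay after 16 h compound exposure of THP-1 cells; compounds (final up to 57.5 uM) added 1 h before LPS (250 ng/mL) and ATP (1.25 mM) stimulation; lower signal means less secretion.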
* hit, by the source's call; u = inconclusive; x = no result given; ! = a repeat was not active; [ ] = remark or other dose. Sampled rows, rich in hits. Any-hit rate of the full collection: about 19%. Unless noted, calls follow the shape of the dose curve; as a rule, active = well fitted curve in the direction sought with a large enough effect; inconclusive = small, poorly fitted or top-dose-only effect, or another doubt; inactive = no such curve, though single readings can be large; an effect the other way counts as inactive or inconclusive. Unless noted, % is scaled to controls: 0 for no effect and ±100 for the full control effect.

SMILES	HT1080NT lethal	TDP1 cell CPT	TDP1 cell noCPT	HT1080 IDH1KD tx	IL-1B inflam inh
Cc1ccc(S(=O)(=O)CCN2C=CC(C(F)(F)F)=NCC2)cc1	3.4%	9.3%	-19.0%	12.9%	x
CCN(CC)C(=O)CSc1nc(OC)cc(=O)[nH]1	8.0%	-9.7%	3.2%	6.4%	20.7
COc1cc(CN2CC(=O)N(c3cccc(Cl)c3C)C2=S)cc(OC)c1OC	-11.4%	23.1µM*	u	-14.0%	-5.2
O=c1cnc2cnc(Oc3cccc(Cl)c3)nc2n1Cc1ccc(F)cc1	x	u	23.1µM*	x	x
Cc1cccc(NC(=O)CSc2nnc3scc(-c4ccccc4)n23)c1	x	u	20.6µM*	x	x
CC(=O)/C=C/c1ccc2c(c1)S(=O)(=O)N(C1CCCC1)[C@H]2CC(C)=O	x	15.8µM*	7.08µM*	x	x
NC(=O)c1cc2cc(Cl)ccc2oc1=Nc1cccc(C(F)(F)F)c1	1.6%	u	u	9.7%	-13.1
O=C(c1ccncc1)N1N=C(c2ccc(Br)cc2)CC1c1ccccc1O (centres undefined)	u	u	u	u	-62.6*
CCOC(=O)c1cc2ccccc2n1C1CCN(C)CC1	-29.2%	u	25.9µM*	-29.3%	-11.2
CO/N=C/CC(=O)c1cnc(-c2ccc(Cl)cc2)s1	1.8%	u	u	-3.0%	10.6
Cn1c(/N=C/c2c(O)ccc3ccccc23)nc2ccccc21	-1.7%[9.24 µM]	3.26µM*	5.8µM*	u	31.1
CC(C)(C)c1ccc(/C=N/OCC(=O)NCc2ccc(F)cc2)cc1	u	u	16.4µM*	u	-69.2*
CCOC(=O)N1CCN(S(=O)(=O)N2CCCC(C(=O)NCc3cc(Br)ccc3OC)C2)CC1 (centres undefined)	-10.7%	18.4µM*	13µM*	-6.2%	-12.2
CC1CCC(NC(=O)CN2C(=O)NC3(CCCCCC3)C2=O)CC1 (centres undefined)	0.3%	-4.7%	15.1%	-0.7%	-18.1
COC(=O)[C@]12CCCCC=C1N(Cc1cccc3ccccc13)C(=O)[C@H](CC(=O)NCc1cccc(C(F)(F)F)c1)C2	u	u	u	u	-73.1*
CCOC(=O)c1cc(-c2ccccc2)n(-c2cccc(C(=O)Nc3ccc(F)c(F)c3)c2)c1C	x	u	-104.1%	x	x
COc1ccccc1N1CCN(C(=O)C2CCCCN2S(=O)(=O)c2ccc(C)cc2)CC1 (centres undefined)	-7.9%	18.4µM*	u	-12.5%	-4.1
COc1cccc(OCCSc2nc3ccccc3c(=O)[nH]2)c1	-4.8%	-3.6%	20.6µM*	-0.2%	24.4
Oc1c(C=C2N=c3ccccc3=N2)sc(=S)n1-c1ccc(F)cc1	u	u	u	-2.0%	-3.4
CCc1ccccc1NC(=O)Nc1ccc2c(c1)OCO2	10.1%	-11.1%	12.7%	19.1%	9.8
Cn1c(NCCOc2ccccc2)nc2cc(-c3ccc(F)cc3)sc2c1=O	11.3%	u	u	-7.9%	1.5
O=C(Cn1c(=O)c2sccc2n(Cc2ccc([N+](=O)[O-])cc2)c1=O)NCCc1ccccc1	-1.8%	u	13µM*	-28.4%	-27.5
COc1cc2c3c(cccc3c1)C(=O)N(CCN1CCCC1)C2=O	13µM*	0.0366µM*	0.103µM*	8.2µM*	-10.5
Cc1ccccc1C1(CC(=O)N2CCOCC2)CC(=O)N(Cc2cccnc2)C1=O (centres undefined)	x	16.4%[9.04 µM]	-7.5%	x	x
O=C(NNS(=O)(=O)c1ccc([N+](=O)[O-])cc1)c1ccccc1	10.8%	-3.9%	3.1%	7.8%	-3.5
SMILES	HT1080NT lethal	TDP1 cell CPT	TDP1 cell noCPT	HT1080 IDH1KD tx	IL-1B inflam inh
C/C=C1\COC(C(=O)NCc2cccc(OC)c2OC)(C(F)(F)F)C=C1C=C1CCCCC1 (centres undefined)	u	14.6µM*	16.4µM*	u	u
COc1ccc(CCC(=O)N2CC(C)OC(C)C2)cc1 (centres undefined)	1.1%	-14.2%	-11.2%	-0.6%	10.2
CC(=O)NCCNc1ncncc1-c1ccccc1C	x	-14.5%	1.2%	x	x
CC(C)(C)C1CCC(OC(=O)CN2CCOCC2)CC1 (centres undefined)	1.8%	-10.7%	-4.8%	0.3%	8.3
COc1ccccc1CNC(=O)Cn1c(=O)oc2cc(S(=O)(=O)NCc3ccccc3)ccc21	x	10.3µM*	18.4µM*	x	x
CCOC(=O)Cc1csc(NC(=O)CSc2ncnc3c2cnn3-c2ccccc2Cl)n1	-17.6%	u	u	-3.5%	-7.7
CCOc1cc(/C=N/NC(N)=O)ccc1OCC(=O)Nc1ccc(C)c(C)c1	-2.3%	20.6µM*	23.1µM*	-4.0%	-15.3
CC1(C)Cc2c(sc3c2c(=N)n(Cc2ccco2)c(=O)n3CC(=O)Nc2ccc(Cl)cc2)CO1	-7.9%	u	u	u	-80.2*
COc1ccc(Cl)c2sc(N3CCN(C(=O)c4ccco4)CC3)nc12	4.5%	u	u	0.2%	-5.9
C=Cn1cc[n+](CC(=O)c2ccc(OC)cc2)c1	8.4%	u	20.6µM*	5.2%	28.2
C=CCN(c1ccccc1)S(=O)(=O)c1cccc(C(=O)NNC(=O)c2ccncc2)c1	8.4%	-12.1%	u	8.0%	-15.4
COC(=O)c1ccc(CSC(=N)N)o1	-13.0%	16.4µM*	u	-22.7%	x
CCCCCCCNC(=O)C1(CC2CC(c3ccccc3)=NO2)CCN(C(=O)c2ccccc2)CC1 (centres undefined)	-13.5%	u	16.4µM*	-5.5%	0.0
O=C(CSc1nnc(-c2ccc(OC(F)F)cc2)o1)NCc1cccs1	6.0%	-21.0%	u	4.5%	-11.3
Cc1ccc(O)c(-c2cc(C(F)(F)C(F)F)nc(-c3ccccc3)n2)c1	-0.1%	-11.4%	u	1.8%	11.3
COc1ccc(NC(=O)c2cc3ccccc3cc2OC)cc1OC	2.7%	u	18.4µM*	0.8%	-19.8
COc1ccc(OCCN(C)CC(=O)Nc2c(C)cccc2C)cc1	13.7%	u	23.1µM*	16.6%	7.4
C[C@@]12C(=O)Nc3ccc(Cl)cc3C(=O)N1[C@H]1c3cc(Br)ccc3OC[C@@H]1[C@@H]2c1ccccc1	-23.9%	23.1µM*	u	-13.9%	-28.4
CCOc1ccc(S(=O)(=O)NCCC(=O)N2CC=C(c3ccccc3)CC2)cc1	-0.7%[9.24 µM]	u	11.6µM*	-4.2%	-11.3
